Records with an inconclusive call do not appear. A number with no mark means an inactive call. Activity calls are given as the source filed them. Calls follow the shape of the dose curve; as a rule, active = well fitted curve in the direction sought with a large enough effect; inconclusive = small, poorly fitted or top-dose-only effect, or another doubt; inactive = no such curve, though single readings can be large; an effect the other way counts as inactive or inconclusive.
Test system: not listed separately
Assay: Drug repurposing screens with cells derived from glioblastoma tumor samples (AID 1345199); also: nearly all actives have a fitted effect of over 40% in size; also: potency is read from the fitted curve at half-maximal effect
Settings: GBM patient neurospheres viability, ATP luminescence, 48 h; tumour line A
In short: (§1)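 Four patient lines of CD133+ GBM neurospheres were screened at several concentrations; hits were retested in those lines plus three slower-growing GBM lines, using 48-hour treatment and ATP-based viability.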
% is scaled to controls: 0 for no effect and ±100 for the full control effect.

SMILES	Potency
CN(C)CCCN1c2ccccc2Sc2ccc(Cl)cc21	3.98 µM (active)
CC(C)(C)NCC(O)COc1ccc(NC(=O)NC2CCCCC2)cc1 (configuration not stated)	31.6 µM (active)
CC(=O)OCC(=O)[C@@]1(O)CC[C@H]2[C@@H]3CCC4=CC(=O)CC[C@]4(C)[C@H]3C(=O)C[C@@]21C	25.1 µM (active)
OCCN1CCN(CCCN2c3ccccc3Sc3ccc(Cl)cc32)CC1	3.16 µM (active)
CNCCC(Oc1ccc(C(F)(F)F)cc1)c1ccccc1 (configuration not stated)	3.55 µM (active)
CN(C)CCCN1c2ccccc2CCc2ccccc21	4.47 µM (active)
CSc1ccc2c(c1)N(CCC1CCCCN1C)c1ccccc1S2 (configuration not stated)	2.82 µM (active)
CCN(CC)CCNC(=O)c1c(C)[nH]c(/C=C2\C(=O)Nc3ccc(F)cc32)c1C	11.2 µM (active)
CNCCCC1c2ccccc2C=Cc2ccccc21	6.31 µM (active)
CN1CCC[C@@H]1Cc1c[nH]c2ccc(CCS(=O)(=O)c3ccccc3)cc12	14.1 µM (active)

Same assay, conditions: GBM patient neurospheres viability, ATP luminescence, 48 h; tumour line B

SMILES	Potency
CN(C)CCCN1c2ccccc2Sc2ccc(Cl)cc21	15.8 µM (active)
OCCN1CCN(CCCN2c3ccccc3Sc3ccc(Cl)cc32)CC1	8.91 µM (active)
CNCCC(Oc1ccc(C(F)(F)F)cc1)c1ccccc1 (configuration not stated)	20 µM (active)
CSc1ccc2c(c1)N(CCC1CCCCN1C)c1ccccc1S2 (configuration not stated)	20 µM (active)

Same assay, conditions: GBM patient neurospheres viability, ATP luminescence, 48 h; tumour line D

SMILES	Potency
CN(C)CCCN1c2ccccc2Sc2ccc(Cl)cc21	20 µM (active)
OCCN1CCN(CCCN2c3ccccc3Sc3ccc(Cl)cc32)CC1	10 µM (active)
CN(C)CCCN1c2ccccc2CCc2ccccc21	12.6 µM (active)
CSc1ccc2c(c1)N(CCC1CCCCN1C)c1ccccc1S2 (configuration not stated)	5.01 µM (active)
CCN(CC)CCNC(=O)c1c(C)[nH]c(/C=C2\C(=O)Nc3ccc(F)cc32)c1C	28.2 µM (active)

Test system: astro (control astrocytes)
Assay: as above
Settings: viability, ATP luminescence, 48 h; series mostly up to 45.9 µM; activity, negative = cell killing: at the top concentration
In short: as §1

SMILES	Potency	activity, negative = cell killing
CCOc1nc2cccc(C(=O)O)c2n1Cc1ccc(-c2ccccc2-c2nn[nH]n2)cc1	20 µM (active)	
CN(C)CCCN1c2ccccc2Sc2ccc(Cl)cc21	12.6 µM (active)	
O=c1cc[nH]c(=O)[nH]1		-13.1%
CN1[C@@H]2CC(OC(=O)[C@H](CO)c3ccccc3)C[C@H]1[C@@H]1O[C@@H]12 (some centres not stated)	inactive	
CCn1cc(C(=O)O)c(=O)c2cnc(N3CCNCC3)nc21		-12.9% [at 21.2 µM]
CC(C)(C)NCC(O)COc1ccc(NC(=O)NC2CCCCC2)cc1 (configuration not stated)		-25.4%
CC(C)c1c(C(=O)Nc2ccccc2)c(-c2ccccc2)c(-c2ccc(F)cc2)n1CC[C@@H](O)C[C@@H](O)CC(=O)O	11.2 µM (active)	
CN1CCN(C2Cc3ccccc3Sc3ccc(Cl)cc32)CC1 (configuration not stated)	22.4 µM (active)	
CCN(CC)CCSC(=O)C(c1ccccc1)c1ccccc1		-26.1%
CS(=O)(=O)c1ccc([C@@H](O)[C@@H](CF)NC(=O)C(Cl)Cl)cc1		19.6% [at 21.2 µM]
Cc1c(Cl)cccc1Nc1ccccc1C(=O)O	11.2 µM (active)	
[O-][n+]1cccc(CO)c1		-9.48%
NCC(=O)CCC(=O)O		-0.137%
CCN(CC)CCCC(C)Nc1c2ccc(Cl)cc2nc2ccc(OC)cc12 (configuration not stated)	20 µM (active)	
CC(=O)OCC(=O)[C@@]1(O)CC[C@H]2[C@@H]3CCC4=CC(=O)CC[C@]4(C)[C@H]3C(=O)C[C@@]21C		-11.2%
CC(C)(C(=O)O)c1ccc(C(O)CCCN2CCC(C(O)(c3ccccc3)c3ccccc3)CC2)cc1 (configuration not stated)		-12%
CCCCN(CCCC)CC(O)c1cc(Cl)cc2c1-c1ccc(Cl)cc1/C2=C/c1ccc(Cl)cc1 (configuration not stated)		-23.7%
CSc1ccc2c(c1)N(CCC1CCCCN1C)c1ccccc1S2 (configuration not stated)	20 µM (active)	
CCN(CC)CCNC(=O)c1c(C)[nH]c(/C=C2\C(=O)Nc3ccc(F)cc32)c1C	12.6 µM (active)	
Oc1cn2c(n1)Nc1ccc(Cl)c(Cl)c1C2	inactive	
CCCc1c(OCCCCc2nn[nH]n2)ccc(C(C)=O)c1O	25.1 µM (active)	
[Cl][In]([Cl])[Cl]		-8.65%
OCc1cc(C(O)CNCCCCCCOCCCCc2ccccc2)ccc1O (configuration not stated)	11.2 µM (active)	
CN1CCC[C@@H]1Cc1c[nH]c2ccc(CCS(=O)(=O)c3ccccc3)cc12		-16.5%
C[C@H]1O[C@@H](n2cc(F)c(=O)[nH]c2=O)[C@H](O)[C@@H]1O		-15.8%
CSc1ccc2c(c1)C(N1CCN(C)CC1)Cc1ccccc1S2 (configuration not stated)	20 µM (active)	
O=C(CCCN1CCN(c2ccccn2)CC1)c1ccc(F)cc1		-14.4%
Cc1cc(C(C#N)c2ccc(Cl)cc2)c(Cl)cc1NC(=O)c1cc(I)cc(I)c1O (configuration not stated)	3.98 µM (active)	
NC(=O)c1ncn([C@@H]2O[C@H](CO)[C@@H](O)[C@H]2O)n1		-27.3%
c1ccc(CN(CC2=NCCN2)c2ccccc2)cc1		-21%

Test system: not listed separately
Assay: qHTS assay to identify inhibitors of the type 1 interferon - major histocompatibility complex class I in skeletal muscle: Counter screen cell viability and HiBit confirmation (AID 1347412); also: nearly all actives have a fitted effect of over 60% in size
Settings: iHSKM muscle cells + IFN-b, HiBiT or CellTiter-Glo, 24 h; Viability; at 45.9 µM (top of the series)
In short: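 Luminescence read-out: Nano-Glo HiBiT lytic signal from C-terminally HiBiT-tagged HLA-B in CRISPR-edited human myoblasts, plus CellTiter Glo ATP as viability counter screen. IFN-beta 4.0 ng/ml; 24 hrs treatment at 37 C, 5% CO2.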

SMILES	activity change, negative = inhibition
CC(=O)Oc1ccc(C2(c3ccc(OC(C)=O)cc3)C(=O)Nc3ccccc32)cc1	-23.2%
CC[C@H]1CN2CCc3cc(OC)c(OC)cc3[C@@H]2C[C@@H]1C[C@H]1NCCc2cc(OC)c(OC)cc21	-15.7%
CC(=O)O[C@@]12CO[C@@H]1C[C@H](O)[C@@]1(C)C(=O)[C@H](O)C3=C(C)[C@@H](OC(=O)[C@H](O)[C@@H](NC(=O)OC(C)(C)C)c4ccccc4)C[C@@](O)([C@@H](OC(=O)c4ccccc4)[C@H]21)C3(C)C	-25.4%

— PubChem BioAssay (NCATS)
